VACV Venus inh – vaccinia inhibition (Venus reporter) | hit rate 0.46% among 330,000 | Potency, µM (series often up to 36.5 µM), for the others: at the top dose activity change, negative = inhibition, usual class: inhibitors | Vaccinia virus Venus reporter expression, fluorescence; calls by dose curve; tested in A549 cells; also: nearly all actives have a fitted effect of over 30% in size
Vaccinia mCherry – vaccinia inhibition (mCherry reporter) | Potency, µM (highest dose often 36.5 µM), for the others: at the top dose activity change, negative = inhibition, most hits filed as inhibitors | Vaccinia virus mCherry reporter infection, fluorescence | AID 720579 | hit rate 0.63% among 310,000; calls by dose curve; tested in A549 cells; also: nearly all actives have a fitted effect of over 35% in size
HCV inhibitor – inhibitors of hepatitis C virus infection | Huh7.5.1 HCVcc-Cre infection, luciferase reporter, 44 h | Potency, µM (top dose mostly 41.8 µM), for the others: top-dose activity change, negative = inhibition, most hits filed as inhibitors | hit rate 3.4% among 340,000; active = well fitted inhibition curve with a large enough effect; inconclusive = small, poorly fitted or top-dose-only effect, or another doubt; inactive = no such curve, though single readings can be large or run the other way
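Compounds are dispensed onto cells plated 4 h earlier at 1,000 per well, with HCVcc-Cre virus (about 0.5 moi) added next. Following 44 h of culture, luminescent signal is measured for 15 sec after 15 min with substrate at room temperature.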
Numbers without * were called inactive; i = inactive; u = inconclusive; x = no result shown; [ ] = dose if it differs, or a comment. Only some compounds are listed: those with a hit (about 3.3% of all), similar ones and a draw of the others. % is scaled to controls: 0 for no effect and ±100 for the full control effect; potency is read from the fitted curve at half-maximal effect.

SMILES	VACV Venus inh	Vaccinia mCherry	HCV inhibitor
Cc1nn(CC(=O)Nc2ccc(OC(F)(F)F)cc2)c(=O)c2c(C)n(-c3ccc(Cl)cc3)nc12	-22%	2%	x
COC(=O)c1c(-c2ccc(OC)cc2)sc2cc(OC)c(OC)cc12	-18%	u	u
CCN(CC)S(=O)(=O)c1cc(NC(=O)C2CCN(c3ncnc4sc(C)c(C)c34)CC2)ccc1Cl	u	u	6.3µM*
CN(C)C(=O)COc1ccccc1C(=O)OCC(=O)Nc1ccc(Oc2ccc(Br)cc2)cc1	-22%	-12%	x
Cc1ccc(S(=O)(=O)NCCc2cn3ccsc3n2)c(C)c1	4%	-3%	x
O=C1N/C(=C\c2ccc(O)cc2)C(=O)c2ccccc21	x	x	11µM*
O=C(/C=C/c1ccccc1)NC(NC(=S)Nc1cc(Cl)ccc1Cl)C(Cl)(Cl)Cl (stereo not drawn)	u	10µM*	u
COc1cccc(NC(=O)N2CCN(c3nc(-c4cccc(OC)c4)cs3)CC2)c1	x	x	11µM*
CCc1cccc(NC(=O)C2CCN(S(=O)(=O)c3cccs3)CC2)c1	-18%	i	u
CCCC(=O)Nc1c(-c2ccccc2)c(=O)c(C)nn1-c1ccc(C)cc1	x	x	5%
CC(=O)Nc1ccc(C(=O)Nc2ccc3c(c2)OCCO3)cc1	x	x	-2%
COc1ccc(-c2cc(C#N)nc(NN)n2)cc1	-24%	-16%	-13%
COc1cc2[nH]c(=O)n(Cc3ccc(C(=O)NCCCN4CCN(C)CC4)cc3)c(=O)c2cc1OC	x	x	9%
COc1ccccc1CC(=O)Nc1ccc(S(=O)(=O)N2CCCCC2)cc1	-15%	-4%	-15%
Cc1ccc(NC(=O)C(C)Sc2nc(-c3ccccc3)cc(=O)[nH]2)cc1 (stereo not drawn)	x	x	15%
Cc1ccc(S(=O)(=O)NCCC(=O)NNC(=O)c2ccccc2O)cc1C	-21%	-27%	3.2µM*
CCC(NC(=O)Nc1ncccc1C)(C(F)(F)F)C(F)(F)F	-8%	x	1%
CC(Sc1nnc(-c2ccncc2)n1C)C(=O)Nc1ccc(N2CCOCC2)cc1 (stereo not drawn)	x	x	1%
Cc1ccc(N(CC(=O)Nc2cc(Cl)ccc2Oc2ccccc2)S(C)(=O)=O)c(C)c1	u	x	11µM*
Cc1cc(OCc2cc(C(=O)NCCN3CCCCC3CO)no2)cc(C)c1Cl (stereo not drawn)	u	-14%	8.9µM*
CN(C)C1(c2nnnn2-c2ccc(Cl)cc2)CCCCC1	-10%	i	14%
Cc1ccc(S(=O)(=O)N(C)C)cc1NC(=O)CN1C(=O)NC2(CCCCCCC2)C1=O	-24%	-28%	-2%
Cc1ccc(Nc2nc(NCc3ccco3)nc3nccnc23)cc1Cl	-10%	-11%	x
COCCNC(=O)c1cccc(Nc2nc3ccccc3n3nnnc23)c1	-17%	-19%	x
CCN(CC)S(=O)(=O)c1ccc2c(c1)N(CC(=O)Nc1ccccc1F)C(=O)C1CCCN21 (stereo not drawn)	-1%	-4%	x
SMILES	VACV Venus inh	Vaccinia mCherry	HCV inhibitor
Cc1ccc(C)c(-c2cc(C(=O)Nc3cccnc3)c3ccccc3n2)c1	-2%	i	x
COc1ccc(CCNC(=O)c2cc(S(=O)(=O)N3CCC4(CC3)OCCO4)ccc2F)cc1OC	-5%	i	11µM*
CCCCN(C)CCNC(=O)CCn1nc(-c2ccc(Cl)cc2)ccc1=O	x	x	-17%
C/C(=N\Nc1nc2ccccc2s1)c1ccc2c(c1)OCO2	-13%	i	u
CC(C)Cn1c(N)c(C(=O)COC(=O)Cc2cccs2)c(=O)n(C)c1=O	-8%	-17%	3%
CCc1ccc(-c2nc(CN3CCC(C(=O)N4CCN(c5ccccn5)CC4)CC3)c(C)o2)cc1	x	x	11µM*
Cc1cc(C)cc(OCC(=O)OCC(=O)N(CC(C)C)c2c(N)n(Cc3ccccc3)c(=O)[nH]c2=O)c1	-8%	i	24%
COc1ccc(C2=NN(C(=O)COc3ncnc4ccccc34)C(c3ccco3)C2)cc1 (stereo not drawn)	-17%	-12%	-25%
COc1ccc(C)cc1NC(=O)Nc1ccccc1	-23%	x	3.2µM*
O=S(=O)(Nc1ccc2c(c1)nc1n2CCN(Cc2ccccc2)C1)c1ccc(Cl)cc1	x	x	11µM*
COc1ccc(Cn2nnnc2CN(Cc2cc3ccc(C)cc3[nH]c2=O)C2CCCC2)cc1	u	-13%	10µM*
COc1ccc(CCN(C)C(=O)c2ccc(C)c(S(=O)(=O)N3CCCCC3)c2)cc1OC	x	x	-2%
COc1cc(NC(=O)Cn2nc(C(F)(F)F)c3c2CCCC3)c(OC)cc1Cl	-9%[7.34 µM]	-12%[7.34 µM]	x
COc1ccc(CCNC(=O)CCCCCNc2nc(=S)[nH]c3ccccc23)cc1OC	-22%	u	11µM*
Cc1cccc(/C=C(\c2nc3ccccc3[nH]2)S(=O)(=O)c2ccccc2)c1	u	u	11µM*
CCc1cc(N2CCOCC2)cc2c1[nH]c1ccccc12	x	x	7.1µM*
Clc1ccc2c(NCCNC3CCCCC3)ccnc2c1	u	-13%	7.9µM*
CN1C(=O)CC(CC(=O)N2CCCCC2CCO)(c2cccc(F)c2)C1=O (stereo not drawn)	0%	-10%	x
Cc1ccccc1NC(=O)CSc1n[nH]c(-c2ccccn2)n1	-22%	6.3µM*	u
O=C(CN1CCSC1=NCc1ccccc1)c1ccc(Cl)cc1	-15%	-26%	13µM*
Cc1nc(C)c(-c2csc(Nc3ccc(F)cc3)n2)s1	-18%	u	4.5µM*
C/C(=N/NC(=O)c1ccncc1)c1ccccc1	-9%	-22%	2%
CC(C)CCN(C(=O)Nc1ccc(Cl)c(Cl)c1)C1CCN(C(C)C)CC1	-20%	-21%	x
O=C1/C(=C/c2cccs2)CCC/C1=C\c1cccs1	-20%	-3%	-19%
CN(C1=C(N2CCOCC2)C(=O)c2ccccc2C1=O)c1ccccc1	u	-24%	5%
SMILES	VACV Venus inh	Vaccinia mCherry	HCV inhibitor
CCOC(=O)C1(CCOc2ccccc2)CCN(Cc2ccc(C)s2)CC1	-7%	-7%	u
CC(NC(=O)c1cc(F)ccc1F)c1nnc2n1CCN(Cc1ccco1)CC2 (stereo not drawn)	0%	-2%	x
CCOc1ccc(OCC)c(NC(=O)CSc2nc3c(c(=O)n(C)c(=O)n3C)n2C(C)C)c1	-20%	-25%	10µM*
O=c1c2[nH]c3ccccc3c2ncn1CCC1=CCCCC1	6%	2%	11%
COc1cc(NC(=O)CN2c3ccccc3CC2C)cc(OC)c1OC (stereo not drawn)	-24%	-9%	u
c1ccc2c(c1)ncc1cccn12	-6%	-3%	-9%
Cc1cc(C)n(CCC(=O)Nc2ccc(Cl)cc2)n1	-9%	-7%	x
CC1C/C(=C/c2ccco2)C(=O)/C(=C/c2ccco2)C1 (stereo not drawn)	x	x	1%[0.335 µM]
CC(C)C1C(=O)N2CCC[C@H]2[C@]2(O)O[C@](NC(=O)[C@@H]3C=C4c5cccc6[nH]cc(c56)C[C@H]4N(C)C3)(C(C)C)C(=O)N12 (stereo partly drawn)	15%	-11%	x
O=C(CSc1nc(-c2ccco2)cc(C(F)(F)F)n1)Nc1ccc2c(c1)OCO2	u	u	3.5µM*
O=C(CSc1nc(Nc2ccccc2)nc(N2CCOCC2)n1)Nc1ccc([N+](=O)[O-])cc1	x	x	11µM*
O=C1CC(c2ccco2)Cc2[nH]c(=O)c(C(=O)Nc3ccccc3)cc21 (stereo not drawn)	-26%	-19%	x
Cc1[nH]c2ccccc2c1/C=N/NC(=O)c1cc(-c2ccncc2)nc2ccccc12	x	x	10µM*
CC1CCN(C(=O)Cn2cc(SCC(=O)Nc3ccccc3C(F)(F)F)c3ccccc32)CC1	-7%	6%	x
C=C(C)c1cccc(C(C)(C)NC(=O)NCc2ccc(OC)c(OC)c2)c1	x	x	11µM*
Cc1c(NC(=S)N/N=C/c2ccc(Br)cc2)c(=O)n(-c2ccccc2)n1C	-19%	-13%	15%
Cc1nc2ccccc2n1/N=C/c1ccc([N+](=O)[O-])s1	-19%	-30%	4.5µM*
Cc1ccc(NC(=O)CSc2n[nH]c(-c3ccco3)n2)c(C)c1	-2%	-5%	11%

Screening data as filed in PubChem BioAssay.
